outcome, Potency and activity change, negative = cytotoxicity data for 7 compounds are collected here from PubChem BioAssay (NCATS).

Values without a mark were called inactive. Inconclusive results are not listed. The source made the active and inactive calls. Calls come from the whole dose curve; as a rule, active = well fitted curve in the direction sought with a large enough effect; inconclusive = small, poorly fitted or top-dose-only effect, or another doubt; inactive = no such curve, though single readings can be large; an effect the other way counts as inactive or inconclusive. *1 amine or outer side, *2 acyl side, *3 side chain or, on linkers, in order; H or OH if unused. Where a SMILES comes first, the peptide text is derived from it. Bridges are numbered along the chain shown (N, C = ends). Roman numbers before positions name the chains, in order. [ ]: non-standard residue; d: D form. ξ: configuration not given here. Actinocin(9to1) = Cc1c2oc3c(C)ccc(C(=O)[*:1])c3nc-2c(C(=O)[*:2])c(N)c1=O; ξNMeV = CNC(C(=O)O)C(C)C; ξV = CC(C)C(N)C(=O)O; Sar = CNCC(=O)O

Experiment [1] is described as follows: Vero cells viability qHTS for Zika virus inhibitors (AID 1347167). Note: % is set by controls: 0 for no effect and ±100 for the full control effect. The procedure, abridged:
(§1)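 To flag cytotoxic protease inhibitors, viability is measured by ATP-dependent luminescence (CellTiter Glo) after cells attached overnight receive compound for 24 to 48 hours in DMEM with 4% FBS.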
(qHTS replaces the single test concentration by a dilution series.)

Experiment [2] can be described thus: HepG2 cells viability qHTS for Zika virus inhibitors (AID 1347168). Note: % is set by controls: 0 for no effect and ±100 for the full control effect. In a few lines: as §1
Experiment [3] in a line: OV-KATE Cancer Cell Toxicity qHTS against the NCATS CANVASS Library (AID 1347345). Note: % is set by controls: 0 for no effect and ±100 for the full control effect. The procedure, abridged: (§2)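 Step one: seed 1000 cells per well. Step two: incubate 4 h. Step three: add test compounds in 11 concentrations. Step four: culture 72 h, then add CellTiter-Glo and record luminescence after 15min.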
A short description of experiment [4]: HPAF-II Cancer Cell Toxicity qHTS against the NCATS CANVASS Library (AID 1347346). Note: potency is the fitted concentration of half-maximal effect; nearly all actives have a fitted effect of over 55% in size. The procedure, abridged:
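Cytotoxicity read-out was CellTiter-Glo luminescence after 72 h at 37 degrees C exposure of HPAF-II cells (1000/well) to compounds in an 11-point titration.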

A short description of experiment [5]: OV-SAHO Cancer Cell Toxicity qHTS against the NCATS CANVASS Library (AID 1347348). Note: series mostly up to about 38 µM; % is set by controls: 0 for no effect and ±100 for the full control effect; nearly all actives have a fitted effect of over 55% in size. In a few lines:
as §2

Experiment [6] in a line: SW1088 Cancer Cell Toxicity qHTS against the NCATS CANVASS Library (AID 1347350). Note: nearly all actives have a fitted effect of over 75% in size. Particulars: outcome: dose series up to 38.3 µM. In a few lines: as §2
The nature of experiment [7]: U-118MG Cancer Cell Toxicity qHTS against the NCATS CANVASS Library (AID 1347351). Note: series mostly up to about 38 µM; % is set by controls: 0 for no effect and ±100 for the full control effect. In a few lines:
as §2

Experiment [8] can be described thus: COV-362 Cancer Cell Toxicity qHTS against the NCATS CANVASS Library (AID 1347352). In a few lines:
(§3)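 Toxicity was measured as CellTiter-Glo luminescence after 72 h exposure to an 11-point compound series. Compound was added to 1000 cells/well 4 h after seeding.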

Experiment [9] can be described thus: A2780 Cisplatin Sensitive Ovarian Cancer Cell Toxicity qHTS against the NCATS CANVASS Library (AID 1347353). Note: nearly all actives have a fitted effect of over 60% in size. The following applies: outcome: dose series up to 46.1 µM. In a few lines:
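Cisplatin-sensitive A2780 ovarian cells (750/well) received compound in 11 concentrations, and were incubated 72 h at 37 °C. ATP content was measured by ATPLite luminescence; bortezomib served as control.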

Experiment [10] can be described thus: UWB1.289-WTBRCA1 Cancer Cell Toxicity qHTS against the NCATS CANVASS Library (AID 1347354). Note: % is set by controls: 0 for no effect and ±100 for the full control effect. The procedure, abridged: as §3
Experiment [11] can be described thus: HEK-293 Cancer Cell Toxicity qHTS against the NCATS CANVASS Library (AID 1347355). Note: series mostly up to about 46 µM; nearly all actives have a fitted effect of over 65% in size. Particulars: outcome: dose series up to 46.1 µM. In a few lines:
as §3

Experiment [12] can be described thus: HPAF-II 24hr Apoptosis Induction qHTS against the NCATS CANVASS Library (AID 1347356). Note: 0% is about no effect. In a few lines: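 Caspase-Glo 3/7 luminescence, read after 15 min room-temperature development, measures apoptosis in HPAF-II cells treated 24 h at 37 degrees C with an 11-point concentration series; 500 cells/well; doxorubicin control.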
A short description of experiment [13]: HEK293 18hr Apoptosis Induction qHTS against the NCATS CANVASS Library (AID 1347357). Note: 0% is about no effect. The procedure, abridged:
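HEK293 cells (500 per well, DMEM with 10% FBS) were treated with natural products, incubated 18 hours at 37 degrees C, then caspase-3/7 activity was read by Caspase-Glo luminescence after 15 min at room temperature.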

Experiment [14] in a line: HPAF-II 12hr Apoptosis Induction qHTS against the NCATS CANVASS Library (AID 1347358). Note: 0% is about no effect. In a few lines:
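Caspase-3/7 activation by DEVD-substrate luminescence (Caspase-Glo 3/7, 15 min, room temperature) after a 12-hour compound exposure in 11 concentrations, of HPAF-II pancreatic cells seeded at 500/well in DMEM with 10% FBS.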

Experiment [15] can be described thus: HEK293 24hr Apoptosis Induction qHTS against the NCATS CANVASS Library (AID 1347359). Note: 0% is about no effect. In a few lines:
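HEK293 cells (500/well, DMEM + 10% FBS) were exposed to compounds in an 11-point series for 24 hours at 37 degrees C, then caspase-3/7 activity was read by Caspase-Glo DEVD luciferase luminescence after 15 min.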

Experiment [16] is described as follows: HPAF-II 18hr Apoptosis Induction qHTS against the NCATS CANVASS Library (AID 1347360). Note: 0% is about no effect. In a few lines: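 HPAF-II cells (500/well, DMEM + 10% FBS) were exposed to compounds for 18 hours at 37 degrees C. Caspase-3/7 activity was then read by Caspase-Glo 3/7 luminescence after 15 min at room temperature.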
The nature of experiment [17]: HEK293 12hr Apoptosis Induction qHTS against the NCATS CANVASS Library (AID 1347361). Note: 0% is about no effect. The procedure, abridged:
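Read-out: Caspase-Glo 3/7 luminescence (DEVD substrate), 15 min RT. Preceded by 12 h compound exposure of HEK293, 500 cells/well, 11-pt qHTS titration; doxorubicin titration as control.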

In experiment [18] the test system is NAD(P)H diaphorase (Clostridium kluyveri). The experiment is described as follows: Diaphorse counterscreen qHTS: Assay Interference Panel against the NCATS CANVASS Library (AID 1347362). Note: 0% is about no effect. In a few lines:
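Clostridium kluyveri diaphorase in PBS with 0.01% Tween-20 was preincubated 15 min at room temperature in the dark with compounds (11-point series). Resorufin fluorescence (ex 525/20, em 598/25) was read 5 min after adding resazurin/NADH.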
For orientation: Counterscreens check selectivity or assay interference.

In experiment [19] the target is Luciferin 4-monooxygenase (Photinus pyralis) (UniProt P08659). The experiment is described as follows: Firefly luciferase counterscreen qHTS: Assay Interference Panel against the NCATS CANVASS Library (AID 1347363). Note: series mostly up to about 57 µM; 0% is about no effect. In a few lines: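 Purified P. pyralis luciferase was added to compounds (11-point series) preincubated 15 min at room temperature with substrate containing 0.013 mM D-luciferin and 0.013 mM ATP; luminescence was read after 5 min.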
Luciferin 4-monooxygenase (Photinus pyralis), sequence (P08659 whole entry, looked up): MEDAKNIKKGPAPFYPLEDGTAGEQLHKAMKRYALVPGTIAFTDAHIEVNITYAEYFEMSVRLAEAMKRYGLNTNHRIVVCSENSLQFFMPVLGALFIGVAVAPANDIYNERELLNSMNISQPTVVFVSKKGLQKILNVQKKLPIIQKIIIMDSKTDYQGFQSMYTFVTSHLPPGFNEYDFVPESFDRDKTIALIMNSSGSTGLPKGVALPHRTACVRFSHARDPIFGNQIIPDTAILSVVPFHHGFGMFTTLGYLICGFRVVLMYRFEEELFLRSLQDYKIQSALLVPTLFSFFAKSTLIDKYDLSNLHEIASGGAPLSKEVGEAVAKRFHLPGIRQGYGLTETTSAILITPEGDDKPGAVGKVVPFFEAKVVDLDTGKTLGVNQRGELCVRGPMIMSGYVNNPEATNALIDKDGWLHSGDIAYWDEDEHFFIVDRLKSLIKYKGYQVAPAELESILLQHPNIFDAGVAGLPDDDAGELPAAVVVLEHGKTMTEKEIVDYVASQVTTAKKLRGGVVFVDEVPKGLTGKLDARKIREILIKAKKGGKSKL

For `N#CC1C(=O)Nc2scc(-c3ccc(-c4ccccc4O)cc3)c2C1=O` (centres undefined), the result in experiment [1] and in experiment [2] was inactive.

For `Cc1c2oc3c(C)ccc(C(=O)N[C@@H]4C(=O)NC(C(C)C)C(=O)N5CCC[C@H]5C(=O)N(C)CC(=O)N(C)C(C(C)C)C(=O)O[C@@H]4C)c3nc-2c(C(=O)N[C@@H]2C(=O)NC(C(C)C)C(=O)N3CCC[C@H]3C(=O)N(C)CC(=O)N(C)C(C(C)C)C(=O)O[C@@H]2C)c(N)c1=O` (some centres undefined) (I: T[ξV]P[Sar][ξNMeV] / II: T[ξV]P[Sar][ξNMeV]; ester I:1-I:C, II:1-II:C; linker I:N-II:N via Actinocin(9to1)), the result in experiment [1] and in experiment [2] was inactive.

Consider `CC(C)C1=CCC(C)(O)C(OC2OC(CO)C(O)C(O)C2O)C1` (centres undefined), for which the outcome in experiment [1] and in [2] was inactive.

In the case of `CCOc1ccc(-c2ccc(Cn3c(CC(C)(C)C(=O)O)c(SC(C)(C)C)c4cc(OCc5ccc(C)cn5)ccc43)cc2)cn1`, the outcome in [1] and in experiment [2] was inactive.

On to `C/C=C/C=C/C(CC(=O)O)Nc1ccc(C=O)cc1` (centres undefined), for which the compound was classed as inactive in experiment [3], in [5], in experiment [6], in experiment [7], in experiment [8] and in [9]. In addition, the outcome in experiment [10], in experiment [11], in experiment [12], in [13], in experiment [14] and in experiment [15] was inactive. The compound was called inactive in experiment [16], in experiment [17], in [18] and in experiment [19]. The Potency in experiment [4] was 3.75 µM (active).

Consider `CCOc1c2c(c(OCC)c3ccccc13)C(=O)N(c1ccc(CC(=O)NS(=O)(=O)c3ccccc3)cc1)C2`, for which the result in experiment [1] and in experiment [2] was inactive.

`CC(=O)O[C@@H]1C[C@]2(C)[C@@]3(CCC4[C@@]5(C)CC[C@H](O[C@@H]6O[C@H](C(=O)O)[C@@H](O)[C@H](O[C@@H]7O[C@H](CO)[C@H](O)[C@H](O)[C@H]7O[C@@H]7O[C@@H](C)[C@H](O)[C@@H](O)[C@H]7O[C@@H]7OC[C@](O)(CO)[C@H]7O)[C@H]6O[C@@H]6O[C@H](CO)[C@H](O)[C@H](O)[C@H]6O)C(C)(C)C5CC[C@]42C)O[C@@H](O)[C@]12C3CC(C)(C)[C@@H](OC(=O)/C=C/c1ccc(O)c(O)c1)[C@@H]2OC(=O)/C=C/c1ccccc1` (some centres undefined): the activity change, negative = cytotoxicity in experiment [1] is -1.71% [at 8.96 µM]; in experiment [2] it was 0.159% [at 8.96 µM].
